{
  "source": "the OligoGym collection",
  "data": [
    {"target": "SLC2A3", "assay": "pooled miR-30 sensor sort-seq; sequence = guide strand", "settings": "shRNA", "values": [
      {"sequence": "TTAGCTACTTTACACAGTCCCA", "sensor-assay potency score (higher = more potent)": -1.12},
      {"sequence": "TTCTTTTCTGTTAATGAGCAAA", "sensor-assay potency score (higher = more potent)": -1.47},
      {"sequence": "TCTGCTTAGCATTCTCCTCTTC", "sensor-assay potency score (higher = more potent)": 0.0393},
      {"sequence": "TTGACGAAGAGTCCGACGGAAA", "sensor-assay potency score (higher = more potent)": -1.44},
      {"sequence": "TAGCTACTTTACACAGTCCCAT", "sensor-assay potency score (higher = more potent)": -0.496},
      {"sequence": "TTCCAGATCTATCTGCACCGTG", "sensor-assay potency score (higher = more potent)": 0.283},
      {"sequence": "TTATCCTTTAATAACAAAGAAA", "sensor-assay potency score (higher = more potent)": -1.62},
      {"sequence": "TTTGAAGAAGGTAAAAGCCAAG", "sensor-assay potency score (higher = more potent)": -1.07},
      {"sequence": "TAGGATAGCAGGAAGGATGGTA", "sensor-assay potency score (higher = more potent)": 0.643},
      {"sequence": "TTGTAGGATAGCAGGAAGGATG", "sensor-assay potency score (higher = more potent)": -1.65},
      {"sequence": "TTATGATCTTCTCAGGAGCATT", "sensor-assay potency score (higher = more potent)": -1.71},
      {"sequence": "TTACACAGTCCCATAAAGCAGC", "sensor-assay potency score (higher = more potent)": -0.688}
    ]},
    {"target": "SLC2A7", "assay": "pooled miR-30 sensor sort-seq; sequence = guide strand", "settings": "shRNA", "values": [
      {"sequence": "TTCATCTCCTTTCTGAATCAGG", "sensor-assay potency score (higher = more potent)": -0.693},
      {"sequence": "TTTATCTCCACAAATGTTTTGC", "sensor-assay potency score (higher = more potent)": 0.129},
      {"sequence": "TTACATATTGGGAGTGAGCGGC", "sensor-assay potency score (higher = more potent)": -0.256},
      {"sequence": "TTTCGTTGTAAAATGACTTGAA", "sensor-assay potency score (higher = more potent)": 0.429},
      {"sequence": "TGACTTGAAGACCTTGTGCGGC", "sensor-assay potency score (higher = more potent)": -0.691},
      {"sequence": "TTTCTCTTGGCAAAAATGCGGT", "sensor-assay potency score (higher = more potent)": -0.876},
      {"sequence": "TAGTAGTTGATCGCATTGATGC", "sensor-assay potency score (higher = more potent)": -1.14},
      {"sequence": "TTCTGAATCAGGGAGTAGCGGG", "sensor-assay potency score (higher = more potent)": -1.43},
      {"sequence": "TTGAAGACCTTGTGCGGCGTGT", "sensor-assay potency score (higher = more potent)": -0.139},
      {"sequence": "TCTGCCGCAGCTATCAACCAGC", "sensor-assay potency score (higher = more potent)": -0.668},
      {"sequence": "TAGTTGATCGCATTGATGCCCG", "sensor-assay potency score (higher = more potent)": -0.411},
      {"sequence": "TAAATCGCAGTGAGGAGGCAGA", "sensor-assay potency score (higher = more potent)": -0.695}
    ]}
  ]
}
